Our source for the binding signal values is publication PMC7862700, “An all-to-all approach to the identification of sequence-specific readers for epigenetic DNA modifications on cytosine”.

Holding throughout (assay): DAPPL (digital affinity profiling via proximity ligation, sequencing); 10 mM Tris-HCl pH 7.5, 50 mM NaCl, 1 mM DTT, 4% glycerol, room temperature, 30 min; GST-TFs on glutathione beads, 16-mer random dsDNA library, 0.1% formaldehyde crosslink after washing; high values mean tight binding
One experiment has as its target T1, FEV (Homo sapiens, UniProt Q99581 1-238).
T1 sequence: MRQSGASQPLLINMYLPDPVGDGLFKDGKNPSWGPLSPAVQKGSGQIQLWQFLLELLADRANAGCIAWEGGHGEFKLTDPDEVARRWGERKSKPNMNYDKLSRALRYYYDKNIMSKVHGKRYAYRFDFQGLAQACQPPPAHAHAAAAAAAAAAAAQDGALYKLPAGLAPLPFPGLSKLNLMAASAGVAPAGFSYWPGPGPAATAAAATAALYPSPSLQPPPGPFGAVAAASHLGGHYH
To be noted: protein: recombinant; tags: N-terminal GST; dsDNA, one strand shown. The procedure, abridged:
(§1)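 Binding signal is given per hexamer as its read frequency for a factor divided by its frequency in the tag-only sample. GST-fused human transcription factors were expressed in yeast, captured on glutathione beads, barcoded with DNA and pooled with that sample, then incubated with 200 nmole of a 16-mer random double-stranded DNA library in Tris/NaCl/DTT/glycerol buffer for 30 min at room temperature. The pools were then washed, crosslinked, proximity-ligated, amplified by PCR and sequenced on an Illumina NextSeq500.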

A further experiment deals with ETV5 (Homo sapiens, UniProt P41161 1-510). To be noted: protein: recombinant; tags: N-terminal GST; dsDNA, one strand shown. An outline of the steps: as §1
Another experiment has as its target HSF1 (Homo sapiens, UniProt Q00613 1-529). Particulars: protein: recombinant; tags: N-terminal GST; chain copies: 3; dsDNA, one strand shown. The procedure, abridged: as §1
In a further experiment the target is T2, SPIC (Homo sapiens, UniProt Q8N5J4 1-248).
T2 sequence: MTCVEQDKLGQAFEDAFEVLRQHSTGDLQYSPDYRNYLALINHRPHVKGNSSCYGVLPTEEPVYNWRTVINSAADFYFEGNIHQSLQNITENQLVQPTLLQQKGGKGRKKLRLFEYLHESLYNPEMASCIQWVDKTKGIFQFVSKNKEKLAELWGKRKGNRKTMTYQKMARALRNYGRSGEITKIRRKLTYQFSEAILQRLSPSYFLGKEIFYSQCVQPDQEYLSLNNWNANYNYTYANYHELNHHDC
To be noted: protein: recombinant; tags: N-terminal GST; dsDNA, one strand shown. The procedure, abridged:
as §1

A further experiment concerns the target ELF4 (Homo sapiens, UniProt Q99607 1-663). Particulars: protein: recombinant; tags: N-terminal GST; dsDNA, one strand shown. An outline of the steps:
as §1

Another experiment has as its target T3, ELK4 (Homo sapiens, UniProt P28324-2 1-405).
T3 sequence: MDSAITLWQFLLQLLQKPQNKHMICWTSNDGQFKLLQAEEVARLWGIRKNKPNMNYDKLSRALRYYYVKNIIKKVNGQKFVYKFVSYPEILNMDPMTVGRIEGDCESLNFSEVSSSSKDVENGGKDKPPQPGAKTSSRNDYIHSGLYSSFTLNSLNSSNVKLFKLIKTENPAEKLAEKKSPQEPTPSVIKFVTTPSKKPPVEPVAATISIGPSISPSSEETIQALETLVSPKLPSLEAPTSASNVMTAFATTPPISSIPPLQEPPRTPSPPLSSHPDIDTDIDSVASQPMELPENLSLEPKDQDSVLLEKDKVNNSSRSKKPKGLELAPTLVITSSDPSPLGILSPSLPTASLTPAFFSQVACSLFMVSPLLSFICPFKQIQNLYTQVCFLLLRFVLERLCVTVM
Particulars: protein: recombinant; tags: N-terminal GST; dsDNA, one strand shown. The procedure, abridged:
as §1

The target in the next experiment is T4, ETV2 (Homo sapiens, UniProt O00321 1-342).
T4 sequence: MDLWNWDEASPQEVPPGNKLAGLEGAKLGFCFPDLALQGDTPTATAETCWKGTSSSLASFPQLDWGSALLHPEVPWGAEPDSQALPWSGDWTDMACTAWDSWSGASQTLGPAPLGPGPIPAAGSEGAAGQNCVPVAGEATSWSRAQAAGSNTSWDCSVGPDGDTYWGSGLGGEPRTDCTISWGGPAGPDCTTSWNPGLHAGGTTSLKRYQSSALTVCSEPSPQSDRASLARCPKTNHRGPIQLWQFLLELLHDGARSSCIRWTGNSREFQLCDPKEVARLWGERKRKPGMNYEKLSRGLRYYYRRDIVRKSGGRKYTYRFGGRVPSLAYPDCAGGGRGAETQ
Particulars: protein: recombinant; tags: N-terminal GST; dsDNA, one strand shown. The procedure, abridged: as §1

Another experiment deals with T5, ELF3 (Homo sapiens, UniProt P78545 1-371).
T5 sequence: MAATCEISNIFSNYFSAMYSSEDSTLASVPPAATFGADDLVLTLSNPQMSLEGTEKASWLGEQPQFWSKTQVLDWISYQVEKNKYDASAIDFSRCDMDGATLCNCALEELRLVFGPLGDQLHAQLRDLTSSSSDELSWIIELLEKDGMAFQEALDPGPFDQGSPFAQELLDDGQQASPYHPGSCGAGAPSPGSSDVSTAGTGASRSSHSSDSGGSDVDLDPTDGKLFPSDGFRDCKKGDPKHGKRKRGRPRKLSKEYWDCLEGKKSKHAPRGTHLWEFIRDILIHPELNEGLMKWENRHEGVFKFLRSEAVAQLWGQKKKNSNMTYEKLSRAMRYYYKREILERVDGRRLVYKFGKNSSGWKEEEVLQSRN
Particulars: protein: recombinant; tags: N-terminal GST; dsDNA, one strand shown. An outline of the steps:
as §1

The next experiment deals with CRX (Homo sapiens, UniProt O43186 1-299). To be noted: protein: recombinant; tags: N-terminal GST; dsDNA, one strand shown. An outline of the steps: as §1
A further experiment addresses ETV1 (Homo sapiens, UniProt P50549 1-477). Particulars: protein: recombinant; tags: N-terminal GST; dsDNA, one strand shown. An outline of the steps:
as §1

The next experiment deals with T6, ERF (Homo sapiens, UniProt P50548 1-548).
T6 sequence: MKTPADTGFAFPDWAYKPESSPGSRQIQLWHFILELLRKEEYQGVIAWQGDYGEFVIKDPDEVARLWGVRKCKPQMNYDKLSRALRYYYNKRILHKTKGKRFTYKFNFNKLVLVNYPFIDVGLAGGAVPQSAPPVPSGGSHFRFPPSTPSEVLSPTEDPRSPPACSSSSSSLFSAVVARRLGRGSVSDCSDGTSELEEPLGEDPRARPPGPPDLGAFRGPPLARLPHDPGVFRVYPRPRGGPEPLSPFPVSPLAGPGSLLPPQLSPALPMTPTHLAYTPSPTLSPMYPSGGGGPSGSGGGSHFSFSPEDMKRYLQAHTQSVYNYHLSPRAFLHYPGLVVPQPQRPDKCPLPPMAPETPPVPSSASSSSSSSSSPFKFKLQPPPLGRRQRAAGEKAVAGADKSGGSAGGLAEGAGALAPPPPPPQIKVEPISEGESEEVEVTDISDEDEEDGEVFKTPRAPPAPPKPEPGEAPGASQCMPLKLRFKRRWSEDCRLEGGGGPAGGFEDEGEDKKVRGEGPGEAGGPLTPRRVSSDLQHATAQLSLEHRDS
To be noted: protein: recombinant; tags: N-terminal GST; dsDNA, one strand shown. An outline of the steps:
as §1

The next experiment has as its target T7, ETV3L (Homo sapiens, UniProt Q6ZN32 1-361).
T7 sequence: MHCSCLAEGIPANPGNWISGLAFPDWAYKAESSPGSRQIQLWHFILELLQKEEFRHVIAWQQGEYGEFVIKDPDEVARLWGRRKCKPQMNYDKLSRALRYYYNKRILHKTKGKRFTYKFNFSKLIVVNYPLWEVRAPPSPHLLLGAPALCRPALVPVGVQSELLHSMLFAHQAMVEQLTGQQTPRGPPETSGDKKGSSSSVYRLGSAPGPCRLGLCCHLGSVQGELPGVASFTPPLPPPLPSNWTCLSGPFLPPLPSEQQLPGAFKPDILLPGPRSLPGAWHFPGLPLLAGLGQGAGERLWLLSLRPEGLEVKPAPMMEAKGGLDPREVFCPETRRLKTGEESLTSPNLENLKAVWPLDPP
Particulars: protein: recombinant; tags: N-terminal GST; dsDNA, one strand shown. The procedure, abridged: as §1

A further experiment deals with T8, ETS2 (Homo sapiens, UniProt P15036 1-469).
T8 sequence: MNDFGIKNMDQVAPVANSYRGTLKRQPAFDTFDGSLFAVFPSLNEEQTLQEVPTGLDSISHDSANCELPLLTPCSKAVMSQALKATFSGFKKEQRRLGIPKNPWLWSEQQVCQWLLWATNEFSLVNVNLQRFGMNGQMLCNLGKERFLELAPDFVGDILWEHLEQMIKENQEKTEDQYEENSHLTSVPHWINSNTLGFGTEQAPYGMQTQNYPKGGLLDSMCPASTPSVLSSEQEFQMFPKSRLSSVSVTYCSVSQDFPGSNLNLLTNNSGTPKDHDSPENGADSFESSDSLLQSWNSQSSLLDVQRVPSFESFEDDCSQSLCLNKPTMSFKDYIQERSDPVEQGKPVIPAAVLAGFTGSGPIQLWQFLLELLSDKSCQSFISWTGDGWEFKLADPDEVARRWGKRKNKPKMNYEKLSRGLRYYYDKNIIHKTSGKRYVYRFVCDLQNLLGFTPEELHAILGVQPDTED
To be noted: protein: recombinant; tags: N-terminal GST; dsDNA, one strand shown. The procedure, abridged: as §1

In a further experiment the target is T9, SPDEF (Homo sapiens, UniProt O95238 1-335).
T9 sequence: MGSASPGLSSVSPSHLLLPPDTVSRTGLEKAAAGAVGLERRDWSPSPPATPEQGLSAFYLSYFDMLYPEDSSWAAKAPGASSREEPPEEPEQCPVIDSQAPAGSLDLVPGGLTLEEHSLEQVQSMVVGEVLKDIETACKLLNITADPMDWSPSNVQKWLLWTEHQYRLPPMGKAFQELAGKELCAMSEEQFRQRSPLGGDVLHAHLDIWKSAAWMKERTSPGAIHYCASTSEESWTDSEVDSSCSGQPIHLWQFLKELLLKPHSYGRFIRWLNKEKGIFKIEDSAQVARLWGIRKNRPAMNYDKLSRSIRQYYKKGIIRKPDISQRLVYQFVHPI
Particulars: protein: recombinant; tags: N-terminal GST; dsDNA, one strand shown. The procedure, abridged: as §1

The next experiment addresses T10, ETV7 (Homo sapiens, UniProt Q9Y603 1-341).
T10 sequence: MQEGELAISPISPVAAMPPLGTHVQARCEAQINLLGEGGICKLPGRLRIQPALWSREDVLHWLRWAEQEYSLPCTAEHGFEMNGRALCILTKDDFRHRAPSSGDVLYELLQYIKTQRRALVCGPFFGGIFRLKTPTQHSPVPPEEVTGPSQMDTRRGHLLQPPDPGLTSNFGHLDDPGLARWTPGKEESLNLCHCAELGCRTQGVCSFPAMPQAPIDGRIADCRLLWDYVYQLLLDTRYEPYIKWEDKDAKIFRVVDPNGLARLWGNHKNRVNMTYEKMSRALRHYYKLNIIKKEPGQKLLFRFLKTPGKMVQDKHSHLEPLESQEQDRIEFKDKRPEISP
To be noted: protein: recombinant; tags: N-terminal GST; dsDNA, one strand shown. The procedure, abridged: as §1

The target in a further experiment is T11, ELF5 (Homo sapiens, UniProt Q9UKW6-2 1-255).
T11 sequence: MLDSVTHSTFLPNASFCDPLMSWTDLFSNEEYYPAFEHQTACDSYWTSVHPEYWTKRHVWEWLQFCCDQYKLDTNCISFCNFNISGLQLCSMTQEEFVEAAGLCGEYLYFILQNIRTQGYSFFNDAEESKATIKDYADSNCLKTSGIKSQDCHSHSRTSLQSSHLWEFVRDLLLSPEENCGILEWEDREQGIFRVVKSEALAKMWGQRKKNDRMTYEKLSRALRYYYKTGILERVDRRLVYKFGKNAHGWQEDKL
To be noted: protein: recombinant; tags: N-terminal GST; dsDNA, one strand shown. The procedure, abridged: as §1

The next experiment addresses T12, ETV3 (Homo sapiens, UniProt P41162-2 1-143).
T12 sequence: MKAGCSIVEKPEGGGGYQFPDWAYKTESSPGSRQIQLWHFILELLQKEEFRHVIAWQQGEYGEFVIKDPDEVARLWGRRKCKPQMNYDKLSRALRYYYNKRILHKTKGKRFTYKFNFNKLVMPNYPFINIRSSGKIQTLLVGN
Particulars: protein: recombinant; tags: N-terminal GST; dsDNA, one strand shown. An outline of the steps: as §1

A further experiment addresses ETV6 (Homo sapiens, UniProt P41212 1-452). Particulars: protein: recombinant; tags: N-terminal GST; dsDNA, one strand shown. An outline of the steps: as §1

Sequence of HSF1 (Q00613 whole entry): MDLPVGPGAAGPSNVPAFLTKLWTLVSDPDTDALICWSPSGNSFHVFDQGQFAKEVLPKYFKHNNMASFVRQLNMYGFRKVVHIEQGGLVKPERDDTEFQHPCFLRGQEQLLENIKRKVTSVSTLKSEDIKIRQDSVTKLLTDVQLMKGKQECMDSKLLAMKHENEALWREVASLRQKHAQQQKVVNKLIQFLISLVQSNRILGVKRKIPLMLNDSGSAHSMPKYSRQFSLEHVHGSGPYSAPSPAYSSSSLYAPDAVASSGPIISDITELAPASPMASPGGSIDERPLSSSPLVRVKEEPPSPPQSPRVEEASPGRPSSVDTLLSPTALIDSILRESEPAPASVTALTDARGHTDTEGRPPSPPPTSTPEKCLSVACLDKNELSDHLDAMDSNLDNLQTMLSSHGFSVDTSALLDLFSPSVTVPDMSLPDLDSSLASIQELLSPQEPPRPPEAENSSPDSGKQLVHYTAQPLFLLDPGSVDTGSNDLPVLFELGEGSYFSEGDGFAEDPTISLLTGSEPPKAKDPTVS
Sequence of ETV5 (P41161 whole entry): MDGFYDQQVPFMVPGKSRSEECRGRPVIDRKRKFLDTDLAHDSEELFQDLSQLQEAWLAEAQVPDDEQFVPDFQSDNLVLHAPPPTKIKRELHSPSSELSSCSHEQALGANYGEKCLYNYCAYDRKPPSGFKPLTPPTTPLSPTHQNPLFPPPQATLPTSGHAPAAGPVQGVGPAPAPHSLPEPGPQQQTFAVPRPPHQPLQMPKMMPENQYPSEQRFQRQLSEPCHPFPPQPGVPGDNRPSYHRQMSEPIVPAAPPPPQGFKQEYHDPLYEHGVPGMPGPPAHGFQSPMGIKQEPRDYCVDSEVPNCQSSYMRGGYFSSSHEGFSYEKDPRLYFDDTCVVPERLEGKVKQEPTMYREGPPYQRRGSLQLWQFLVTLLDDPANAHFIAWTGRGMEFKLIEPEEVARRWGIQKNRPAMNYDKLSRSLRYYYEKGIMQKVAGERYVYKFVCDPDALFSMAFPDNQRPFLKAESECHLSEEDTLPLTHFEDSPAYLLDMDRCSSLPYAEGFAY
Sequence of ELF4 (Q99607 whole entry): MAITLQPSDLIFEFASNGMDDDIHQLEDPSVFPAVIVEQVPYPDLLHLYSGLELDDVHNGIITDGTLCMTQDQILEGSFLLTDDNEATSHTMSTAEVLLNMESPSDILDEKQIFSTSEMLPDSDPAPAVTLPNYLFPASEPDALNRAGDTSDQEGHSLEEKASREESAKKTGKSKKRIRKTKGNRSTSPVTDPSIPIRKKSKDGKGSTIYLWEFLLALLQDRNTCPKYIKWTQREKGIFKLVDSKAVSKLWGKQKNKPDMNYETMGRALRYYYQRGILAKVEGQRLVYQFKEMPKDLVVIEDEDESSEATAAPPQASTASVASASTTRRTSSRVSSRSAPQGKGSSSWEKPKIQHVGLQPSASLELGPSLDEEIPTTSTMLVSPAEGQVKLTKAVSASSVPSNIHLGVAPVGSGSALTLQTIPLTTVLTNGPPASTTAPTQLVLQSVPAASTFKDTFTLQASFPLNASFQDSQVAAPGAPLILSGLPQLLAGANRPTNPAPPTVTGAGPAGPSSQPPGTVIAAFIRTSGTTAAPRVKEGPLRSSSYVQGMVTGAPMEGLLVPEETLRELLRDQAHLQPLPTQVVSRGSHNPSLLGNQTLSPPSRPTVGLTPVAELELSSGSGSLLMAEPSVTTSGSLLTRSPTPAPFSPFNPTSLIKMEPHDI
Sequence of ETV6 (P41212 whole entry): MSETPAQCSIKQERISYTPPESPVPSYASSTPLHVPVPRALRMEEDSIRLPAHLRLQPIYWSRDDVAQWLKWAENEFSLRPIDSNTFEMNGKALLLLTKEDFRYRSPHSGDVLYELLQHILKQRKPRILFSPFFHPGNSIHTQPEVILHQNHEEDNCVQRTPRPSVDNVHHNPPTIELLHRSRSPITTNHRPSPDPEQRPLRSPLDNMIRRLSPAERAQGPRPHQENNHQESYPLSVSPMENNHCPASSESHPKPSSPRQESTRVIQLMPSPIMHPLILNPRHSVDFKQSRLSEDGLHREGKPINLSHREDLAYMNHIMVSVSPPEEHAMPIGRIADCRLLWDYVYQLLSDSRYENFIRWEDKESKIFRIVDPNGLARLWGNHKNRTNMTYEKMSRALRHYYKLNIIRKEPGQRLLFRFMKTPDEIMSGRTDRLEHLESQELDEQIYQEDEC
Sequence of ETV1 (P50549 whole entry): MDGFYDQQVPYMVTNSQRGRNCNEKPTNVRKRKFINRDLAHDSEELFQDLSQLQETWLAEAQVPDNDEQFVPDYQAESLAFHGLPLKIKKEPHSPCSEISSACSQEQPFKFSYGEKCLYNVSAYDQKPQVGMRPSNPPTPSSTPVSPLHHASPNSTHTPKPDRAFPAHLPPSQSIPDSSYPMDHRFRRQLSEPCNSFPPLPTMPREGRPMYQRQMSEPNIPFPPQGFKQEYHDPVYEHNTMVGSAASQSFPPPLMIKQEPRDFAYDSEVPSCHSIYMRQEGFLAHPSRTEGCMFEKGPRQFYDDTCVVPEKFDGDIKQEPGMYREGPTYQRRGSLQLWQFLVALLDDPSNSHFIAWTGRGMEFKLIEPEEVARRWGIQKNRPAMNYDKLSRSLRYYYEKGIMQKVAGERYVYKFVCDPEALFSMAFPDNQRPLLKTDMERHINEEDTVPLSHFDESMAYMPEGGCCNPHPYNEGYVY
Sequence of CRX (O43186 whole entry): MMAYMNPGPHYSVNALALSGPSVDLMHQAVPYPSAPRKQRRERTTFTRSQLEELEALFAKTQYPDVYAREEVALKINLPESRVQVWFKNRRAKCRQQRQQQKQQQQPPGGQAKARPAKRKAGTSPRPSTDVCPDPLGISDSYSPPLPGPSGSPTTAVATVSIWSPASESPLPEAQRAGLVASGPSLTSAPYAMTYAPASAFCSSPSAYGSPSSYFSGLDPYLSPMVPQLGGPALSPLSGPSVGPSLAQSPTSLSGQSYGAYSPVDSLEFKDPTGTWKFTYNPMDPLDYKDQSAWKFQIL

Turning to AAAACA, the binding signal with FEV was 1.34 fold enrichment (6-mer frequency, TF over GST control); in the experiment with ETV5, 1.31 fold enrichment (6-mer frequency, TF over GST control); with HSF1, 1.25 fold enrichment (6-mer frequency, TF over GST control); in the experiment with SPIC it was 1.42 fold enrichment (6-mer frequency, TF over GST control); in the experiment with ELF4, 1.39 fold enrichment (6-mer frequency, TF over GST control); with ELK4, 1.22 fold enrichment (6-mer frequency, TF over GST control). Also, the binding signal was 1.34 fold enrichment (6-mer frequency, TF over GST control) with ETV2; 1.38 fold enrichment (6-mer frequency, TF over GST control) with ELF3; 1.13 fold enrichment (6-mer frequency, TF over GST control) with CRX; 1.37 fold enrichment (6-mer frequency, TF over GST control) with ETV1; 1.26 fold enrichment (6-mer frequency, TF over GST control) with ERF; 1.32 fold enrichment (6-mer frequency, TF over GST control) with ETV3L. Besides, the binding signal was 1.38 fold enrichment (6-mer frequency, TF over GST control) in the experiment with ETS2; 1.29 fold enrichment (6-mer frequency, TF over GST control) in the experiment with SPDEF; 1.34 fold enrichment (6-mer frequency, TF over GST control) in the experiment with ETV7; 1.34 fold enrichment (6-mer frequency, TF over GST control) with ELF5; 1.31 fold enrichment (6-mer frequency, TF over GST control) in the experiment with ETV3; 1.27 fold enrichment (6-mer frequency, TF over GST control) in the experiment with ETV6.
